# PPC-1+TRAIL kill – compounds killing PPC-1 cancer cells with TRAIL present, primary screen, TRAIL potentiator project, ATPLite luminescence, uHTS. PPC-1 cells + TRAIL, ATPLite viability luminescence. cell killing (% activity), % at 4 µM or 5 µM. 0.41% of 220,000 active;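 active = cell killing above 50% in the first pass at 4 µM, then a duplicate retest at 5 µM averaging 50% or more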;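 also: plate controls were cells with TRAIL plus DMSO for no effect and medium-only wells lacking cells for full effect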
# STAT1 blocker – STAT1 signaling inhibitors, primary screen, cell-based, HTS, luciferase reporter. NIH 3T3 STAT1-luciferase reporter, IFN-gamma, luminescence. inhibition, % at 5.5 µM. 0.35% of 200,000 active. AID 920, 2007;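 active = inhibition above a set limit, the mean inhibition across all tested compounds plus 3 SD, cut at about 34% in these data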;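 also: 0% = IFN-gamma with DMSO and 100% = IFN-gamma with 300 µM nifuroxazide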
# Platelet DG rel – inhibitors of platelet dense granule secretion, primary screen, cell-based, MLPCN, human platelets; human platelet-rich plasma, SFLLRN dense granule ATP release, luminescence; inhibition, %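 (compounds screened at 7.5 µM in platelet-rich plasma)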; 0.22% of 300,000 active; AID 1663, 2009;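 active = mean replicate score, as percent of positive control, at or above 50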
# C8 TRAIL sens – viability loss with TRAIL in NB7+C8 cells, primary screen, TRAIL sensitizer project, cell-based, ATPlite luminescence; AID 624354, 2012; 1% of 360,000 active; inhibition (viability loss, TRAIL sensitization), % at 10 µM;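 active = compounds causing at least 50% loss of cell viability in the single-dose screen, relative to plate controls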
# STAT3 inh – IL-6 driven STAT3 reporter inhibitors, primary screen, U3A cells, luciferase, luminescence, MLSCN library | IL-6 STAT3-luciferase reporter; host cell line lacks STAT1 | inhibition, % at 5.5 µM | 0.89% of 190,000 active;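 active = inhibition above the mean inhibition across all screened compounds plus 3 SD, cut at about 44% in these data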;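 also: 0% = DMSO only wells and 100% = 100 µM nifuroxazide control wells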
# PPC1 cytotox – cytotoxicity in PPC-1 cells, confirmation, cytotoxicity control for TRAIL apoptosis potentiator project, cell-based, ATP content luminescence; shares compounds with PPC-1+TRAIL kill; PPC-1 viability, ATPlite luminescence, overnight; cytotoxicity, % at 5 µM; 50% of 1,200 active;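 active = reconfirmed compounds whose average cytotoxicity reaches 50% or more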;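 also: 0% = DMSO-treated cells and 100% = wells holding medium but no cells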
# An asterisk follows results filed as active; . = not tested or not shown. Rows were chosen to be rich in hits. Some 1.6% of all compounds tested hit in one or more screens of this group.
SMILES,PPC-1+TRAIL kill,STAT1 blocker,Platelet DG rel,C8 TRAIL sens,STAT3 inh,PPC1 cytotox
CC1(C(=O)O)CCN1C(=O)COc1ccc(Cl)cc1 (centres undefined),.,.,.,-5.5,.,.
COc1cc(SC)ccc1C(=O)Nc1ncc(C)s1,72.7*,89.7*,18.2,80.4*,100.5*,76.0*
Cc1cnc(NC(=O)c2cc3ccccc3o2)s1,50.6*,43.4*,9.2,35.6,59.5*,54.5*
O=C1NC[C@H](Cc2ccccc2)N(C[C@@H]2CCCN2C[C@H](Cc2ccc(O)cc2)N2C[C@H](Cc3ccccc3)N(CC3CCCCCC3)C(=O)C2=O)C1=O,.,.,.,7.5,.,.
O=C(NC1CC1)c1cccc(Nc2ccc(-c3ccc4c(c3)OCCO4)nn2)c1,68.6*,-10.2,-3.8,72.3*,18.8,66.0*
COc1cccc(-c2nnc(Nc3nc4c(F)cccc4s3)o2)c1,44.2,-4.1,2.7,71.0*,-6.2,48.4
OC(c1cc(-c2ccc(Cl)cc2)nc2ccccc12)C1CCCCN1 (centres undefined),9.4,.,0.8,33.0,.,-6.3
Cc1sc(=NC(=O)c2ccco2)n(C)c1-c1ccccc1,75.5*,-10.7,5.5,78.1*,39.1,73.8*
CC1=C(/C=C/C(C)=C/C=C/C(C)=C\C(=O)O)C(C)(C)CCC1,.,.,-9.6,9.3,.,.
Cc1ccc2[nH]c(-c3ccccc3)cc(=O)c2c1,69.0*,-29.0,1.7,52.5*,15.3,67.7*
C#CC(=O)N(c1cc(OC)ccc1OC)C(C(=O)NC1CCCC1)c1cccs1 (centres undefined),97.8*,74.7*,-1.1,91.1*,114.4*,97.6*
CCN1C[C@@H]2[C@@H]3C(=O)N(C)C(=O)[C@@H]3[C@](Cc3ccccc3)(C1=O)N2C(=O)c1ccc(Cl)cc1,.,.,.,-1.1,.,.
C=CCn1c(-c2ccc(OC)cc2)nc2nc3ccccc3nc21,-7.5,-12.7,8.0,27.1,-11.2,2.3
Cc1ccc(NC(=O)c2c(C)noc2C)cc1,-10.5,-1.6,-6.9,-5.7,5.9,-13.4
O=C(Nc1ccc(F)cc1)C(c1ccccc1)N1CCN(S(=O)(=O)c2ccccc2)CC1 (centres undefined),13.5,18.1,9.5,-15.9,4.7,.
Cc1cc2c3c(ccc(C)c3n1)N=CN2c1ccccc1,13.3,1.0,0.8,16.4,10.6,10.3
COc1ccc(Nc2nc(N)nc(CN3CCOCC3)n2)cc1,23.1,4.8,.,5.1,2.8,.
Clc1ccc(-c2nnc(SCc3ccon3)o2)c(Cl)c1,44.0,-28.5,9.8,48.2*,35.2,39.0
O=C(Nc1cccc2ccccc12)C12CC3CC(C1)CC(n1cnc([N+](=O)[O-])n1)(C3)C2,4.2,1.0,1.4,7.1,2.8,13.7
COc1ccc(-c2nsc(C(=O)N(c3ccc(F)cc3)C(C(=O)NC3CCCC3)c3ccc(OC)cc3)c2N)cc1 (centres undefined),5.6,1.9,-2.1,0.1,3.4,0.8
Cc1ccc([C@H]2C[C@@H](n3cc(C4CC4)nn3)[C@H](O)CN2C(=O)C2CCCCC2)cc1,.,.,.,-5.6,.,.
COC(=O)[C@]12CCCCC=C1N(Cc1ccc3c(c1)OCO3)C(=O)[C@H](CC(=O)N1CCN(C(=O)C3CC3)CC1)C2,.,.,.,2.7,.,.
C#CC(=O)N(c1ccc(OC)cc1OC)C(C(=O)NC1CCCC1)c1cccs1 (centres undefined),97.0*,87.6*,0.0,92.8*,83.5*,96.0*
COCCCN1C(=O)C(CC(=O)NCCN2CCOCC2)CC(C(=O)N(C)C)=C1C (centres undefined),.,.,.,0.3,.,.
O=C(COc1ccc(CO)cc1Cl)Nc1ccc(F)cc1,44.9,-38.9,3.7,54.5*,31.7,45.5
SMILES,PPC-1+TRAIL kill,STAT1 blocker,Platelet DG rel,C8 TRAIL sens,STAT3 inh,PPC1 cytotox
CCOc1cc(C(=S)N2CCN(C)CC2)ccc1OCC(=O)N1CCOCC1,-5.7,-4.6,3.2,-19.6,2.4,-4.6
Cc1ccc(C(C)C)cc1C(=O)CC1(O)C(=O)N(C)c2ccccc21 (centres undefined),-2.9,-1.2,1.0,0.1,-7.4,-6.6
Cc1cc2nccc(-c3ccc(OCCCF)cc3)n2n1,.,.,-3.2,0.6,.,.
Cn1c(SCc2cccc(F)c2)nnc1-c1ccncc1,.,.,5.3,-19.8,.,.
Fc1ccc(CSc2nc3ccccc3[nH]2)cc1,32.9,-31.8,7.3,44.9,12.9,27.9
O=C(COc1ccc(S(=O)(=O)NC2CCCCC2)cc1)NCC1CCCO1 (centres undefined),9.3,2.9,-0.1,-8.0,-4.1,2.3
O=S(=O)(c1ccc(Nc2ccc(-c3ccc4c(c3)OCCO4)nn2)cc1)N1CCCC1,28.7,-18.0,1.6,23.1,10.7,.
O=C(NCC(F)(F)F)c1nn(Cc2ccccc2)c(=O)c2ccccc12,.,.,1.7,-2.3,.,.
CC#CC[N+](C)(C)CCCCCCCC,1.9,.,-1.7,8.8,.,.
CCCCCc1ccc(OCCCC[n+]2ccc(C)cc2)c(CCCCC)c1,26.7,27.7,5.4,46.3,39.9,9.4
COc1ccc(N/C=C2\CCc3ccccc3C2=O)cc1,72.0*,76.0*,47.1,86.2*,90.3*,72.4*
CC(C)NC(=O)C1(C)CCCCN1Cc1ccc(OCc2ccccc2)cc1 (centres undefined),.,.,.,7.0,.,.
COc1ccc(N(C)C(=O)c2cn(C)c(=O)c3cc(OC)c(OC)cc23)cc1,.,.,7.2,-7.8,.,.
CCCCNC(=O)C(NC(=O)c1ccc2c(c1)OCO2)C(=O)c1ccccc1 (centres undefined),.,.,.,-14.5,.,.
COc1ccc(C2C(C(=O)N3CCCCC3)c3ccccc3C(=O)N2C)cc1 (centres undefined),1.3,-1.7,8.9,43.2,-0.5,.
O=C(NC1CC1)c1[nH]c(C(F)(F)F)nc1-c1ccccc1,.,.,.,-32.4,.,.
CC(=O)Nc1cccc(-c2csc(C(C)(NC(C)=O)c3ccccc3)n2)c1 (centres undefined),.,.,.,-6.2,.,.
O=S(=O)(NCC[C@@H]1CC[C@H](NS(=O)(=O)c2cccc(F)c2)[C@@H](CO)O1)c1cccc(F)c1,.,.,.,-13.8,.,.
CC(C)Nc1nc(NCCOc2ccccc2)c2sccc2n1,.,.,.,9.2,.,.
O=C(Nc1ccc(Cl)c(Cl)c1)c1ccncc1,8.2,-26.8,.,2.5,13.5,11.5
CC(Oc1cccc(Cl)c1)C(=O)Nc1cc(=O)n(C)c(=O)n1C (centres undefined),1.6,-0.2,-1.3,-14.8,14.7,-2.6
COC(=O)c1ccc(Nc2nc(C)cc(=O)[nH]2)cc1,3.0,4.9,-1.6,-4.2,3.5,14.6
CCOc1cc(/C=N/NC(=O)COc2ccc(C)cc2)ccc1OC(=O)c1cccs1,3.9,-6.1,2.1,16.3,-5.6,.
CC1(c2nnnn2Cc2ccccc2)CCC(=O)N1c1ccc(N2CCOCC2)cc1 (centres undefined),.,.,.,-3.2,.,.
COc1ccc(-c2nsc3c(N4CCCCC4C)ncnc23)cc1 (centres undefined),77.1*,80.6*,-4.0,77.5*,98.7*,78.6*
